± gives the standard deviation.
How the values were obtained:
[1] = tested on: MILI (PIWIL2) piRISC loaded with L1MC piRNA (26 nt); assay: pre-steady-state target cleavage rate (min^-1); guide: L1MC piRNA 5'p-UAACUAAAUACUAUGCAAGCUGUAGG; higher = faster piRNA-guided slicing of the target
Outline: (§1)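 Cleave-'n-Seq: 1 nM active affinity-purified piRISC with one synthetic guide and 0.1 nM transcribed, DNA-blocked target RNA library were mixed, with or without 500 nM GTSF1 partner protein, in HEPES–potassium acetate buffer at 33 °C for 0–8 or 0–960 min. Uncleaved targets were sequenced and normalised to depth and to weakly complementary targets, three trials were pooled, and k3 was capped at 0.0001 min^-1. The pre-steady-state cleavage rate was fitted […].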

[2] = tested on: EfPiwi piRISC loaded with L1MC piRNA (26 nt); assay: pre-steady-state target cleavage rate (min^-1); auxiliary factor: 500 nM Ephydatia muelleri Gtsf1; guide: L1MC piRNA 5'p-UAACUAAAUACUAUGCAAGCUGUAGG; MIWI and MILI are mouse PIWI proteins and EfPiwi is from a freshwater sponge; tags in brackets are library labels; higher = faster piRNA-guided slicing of the target
Outline: as §1

[3] = auxiliary factor: 500 nM mouse GTSF1
[4] = auxiliary factor: none (no GTSF1)

Sequence	pre-steady-state target cleavage rate [1, 3]	pre-steady-state target cleavage rate [2]	pre-steady-state target cleavage rate [1, 4]
UCCUGGAACAGCUUGCAUAGAAUUUAGAUA	0.0527 ± 0.018	0.00187 ± 0.0015	
UCCUGCUACAGCUUGCAUAGUAAUUUGUUA	0.245 ± 0.053	0.00579 ± 0.002	
UCCUGCUACAGCUUGCAUAGUAUAAUGUUA	0.166 ± 0.022	0.00304 ± 0.002	
UCCUGGUUCAGCUUCCAUAGUAUUUAGUUA	0.0301 ± 0.012	0.00303 ± 0.0021	
UCCUGGAAGUCCUUGCAUAGUAUUUAGUAA	0.122 ± 0.021	0.00346 ± 0.0028	
UCCUGGAACACCUUGCAUAGUAUUUAGAUA	0.183 ± 0.043	0.0026 ± 0.0026	
UCCUGGAUGUGCUUGCAUAGUAUUUAGUAUA	0.131 ± 0.019	0.00507 ± 0.0027	
UCCUGGAACAGCUUGCAUAGUAUAUAGAAA	0.0917 ± 0.026	0.00685 ± 0.0044	
UCCUCCUACAGCUUGCAUAGUAUUAUCUUA	0.105 ± 0.025	0.00351 ± 0.0027	
UCCUGCUACAGCUUGCAUAGUAAAAAGUUA	0.214 ± 0.036	0.00305 ± 0.0016	
UCCUGCUACAGCUUGCAUUAGUAUUUAGUUA	0.017 ± 0.007	0.00378 ± 0.003	
UCCUGCUACAGCUUGCAUAGAAAUUAGUUA	0.059 ± 0.015	0.0026 ± 0.0021	
UCCUGGAACAGCAUGCAUAGUAUUUAGAUA	0.188 ± 0.022	0.00441 ± 0.0022	
UCCUGGAACUGCUUGCAUACUAUUUAGUUA	0.076 ± 0.01	0.0046 ± 0.0019	
UCCUGGUACAGCUUGCAUAGUAUUUAGAAA	0.162 ± 0.03	0.00435 ± 0.0017	
UCCUGCUACAGCUAGCAUAGUAUUAAGUUA	0.3 ± 0.032	0.00662 ± 0.0026	
UCCUGGAUGAGCUAGCAUAGUAUUUAGAUA	0.168 ± 0.028	0.00406 ± 0.002	
UCCUCCUACAGCAAGCAUAGUAUUUAGUAA	0.238 ± 0.02	0.00371 ± 0.0026	
UCCUCCAACAGCUUGCAUAGUAUUUAGAAA	0.147 ± 0.023	0.00461 ± 0.0019	
UCCUCCUACUGCUUGCAUAGUAUUUAGAAA	0.0658 ± 0.017	0.00462 ± 0.0021	
UCCUGCUACAGCUUGCAUAGUAUUUUGUAA	0.107 ± 0.032	0.00356 ± 0.0022	
UCCUCCUACAGCUUGCAUAGGUAUUUAGUUA		0.0036 ± 0.0026	0.00373 ± 0.0024

Sequence	pre-steady-state target cleavage rate [1, 3]	pre-steady-state target cleavage rate [2]	pre-steady-state target cleavage rate [1, 4]
UCCUGGAUGAGCUUGCAAUAGUAUUUAGUUA	0.00505 ± 0.0031	0.00597 ± 0.003	
UCCUGGUACAGCUUGCAUAGUAUUAAGAAA	0.0213 ± 0.0097	0.00387 ± 0.0017	
UCCUGGAUCAGCUUGCAUAGUAAUUAGAUA	0.0994 ± 0.025	0.00275 ± 0.0021	
UCCUGGAUGAGCUUGGCAUAGUAUUUAGUUA	0.224 ± 0.054	0.0123 ± 0.0039	
UCCUGGAUCAGCUUGCAUAGUUUUUAGAUA	0.0159 ± 0.0066	0.00428 ± 0.0026	
UCCUCCUACAGCUUGCAUAGAUUUUAGUAA	0.0588 ± 0.015	0.00392 ± 0.0025	
UCCUCCUACAGCUUGCAAUAGUAUUUAGUUA	0.0415 ± 0.01	0.0427 ± 0.014	
UCCUCCUACACCUUGCAUAGAAUUUAGUUA	0.0594 ± 0.019	0.0018 ± 0.0016	
UCCUGCUAGAGCUUGCAUAGUUUUUAGUUA	0.0598 ± 0.012	0.00419 ± 0.0013	
UCCUGGUACAGCUUGGAUAGUAUUUAGUAA	0.202 ± 0.041	0.00283 ± 0.0021	
UCCUCCUACAGCUUGCAUUGUAUUUAGAAA	0.0778 ± 0.019	0.00363 ± 0.0015	
UCCUGCUACAGCUUGCAUAGUAUUUAGUA	0.335 ± 0.07	0.00529 ± 0.0019	
UCCUGGAACACCUUGCAUAGUAUAUAGUUA	0.189 ± 0.033	0.0051 ± 0.0035	
UCCUCCUACAGCUUGCAUAGUAUAAACAAA	0.165 ± 0.043	0.00398 ± 0.0028	
UCCUCCUACAGCUUGCAUAGUAUUAAGAUA	0.125 ± 0.032	0.00411 ± 0.0022	
UCCUGGUACAGCUUGCAUAGUAUUAACAAA	0.0231 ± 0.0084	0.00261 ± 0.0023	
UCCUGGAACAGCAUGCAUAGUAUUUUGUUA	0.116 ± 0.017	0.00267 ± 0.0022	
UCCUGCUACAGCUUGGAUAGUAUUUAGAUA	0.0476 ± 0.016	0.00339 ± 0.001	
UCCUCCUACAGCUUGCAUAGAAUUUAGUAA	0.148 ± 0.035	0.00443 ± 0.0022	
UCCUGCAUCAGCUUGCAUAGUAUUUUCAAA	0.118 ± 0.029	0.00236 ± 0.0016	
UCCUCGAACAGCUUGCAUAGUAUUUUCAAA	0.102 ± 0.021	0.00321 ± 0.0022	
UCCUCCUACAGCUUGCAAAGUAUUUAGAAA	0.0823 ± 0.015	0.00344 ± 0.0017	

Sequence	pre-steady-state target cleavage rate [1, 3]	pre-steady-state target cleavage rate [2]	pre-steady-state target cleavage rate [1, 4]
UCCUGGAUGUCCUUGCAUAGUAUUUAGGUUA	0.0768 ± 0.019	0.00393 ± 0.0033	
UCCUGGAUCAGCUUGCAUAGUAUUUUGAUA	0.0355 ± 0.013	0.00716 ± 0.003	
UCCUGGAUGACGAUGCAUAGUAUUUAGUUA	0.0949 ± 0.013	0.00546 ± 0.0027	
UCCUGGAUCUGCUUCCAUAGUAUUUAGUUA	0.0239 ± 0.0067	0.00326 ± 0.0022	
UCCUGCUACAGCUUGCAUAGUAUUUAGAUA	0.15 ± 0.029	0.00539 ± 0.0023	
UCCUGCUACAGCUUGCAUAGAAUUUAGUAA	0.237 ± 0.062	0.00358 ± 0.0016	
UCCUCCUUCAGCUUGCAUAGUAUUUACAAA	0.13 ± 0.029	0.00379 ± 0.0027	
UCCUCCUACAGCUUGCAUAGUUUUUUGUUA	0.0587 ± 0.013	0.00441 ± 0.0026	
UCCUGCAACAGCUUGCAUAGUAUUUAGAAA	0.138 ± 0.026	0.00432 ± 0.0016	
UCCUGGUACAGCAUGCAUAGUAUUUAGAAA	0.0581 ± 0.015	0.00215 ± 0.002	
UCCUGCUACAGCUUGCAUAGUAUUUCGUUA	0.132 ± 0.033	0.00379 ± 0.0018	
UCCUGGAUGUCGAACCAUAGUAUUUAGUCA		< 0.0001	< 0.0001
UCCUGGUACAGGUUGCAUAGAAUUUAGUUA	0.0804 ± 0.021	0.00277 ± 0.0022	
UCCUGCUACACCUUGCAUAGUAUUUUCAAA	0.0765 ± 0.028	0.00244 ± 0.0022	
UCCUGGAACAGCUUGCAUAGUAUUUUCAUA	0.0434 ± 0.013	0.00388 ± 0.002	
UCCUGCUACAGCAUGCAUAGUAUUUAGAAA	0.188 ± 0.041	0.00416 ± 0.0014	
UCCUGGAUGAGCUUGCAUUGUAUUUAGAAA	0.0178 ± 0.0069	0.00384 ± 0.0021	
UCCUGGAUGUGCUUGCAUAGUAUUUGAGUUA	0.123 ± 0.024	0.0118 ± 0.0069	
UCCUCCUACAGCUUGCAUAGAAUUAAGUUA	0.127 ± 0.03	0.00382 ± 0.0025	
UCCUGGAACAGCUUGGAUAGUUUUUAGUUA	0.0453 ± 0.0097	0.00298 ± 0.0022	
UCCUGGAACAGCUUGCAUAGUAUUUUCAAA	0.0774 ± 0.018	0.00233 ± 0.0023	

Reference: the supplement of paper PMC10338343
